Six1-Eya2 inh: inhibitors of human Six1/Eya2 interaction; activity change, % (concentration not given with the values); AlphaScreen GST-Six1/His-Eya2 binding, biochemical; stronger effect = lower value; Q15475+O00167; AID 651725; 360,000 compounds, 0.56% hits; in the data active = activity change below about -65%; inconclusive = mostly about -30% to -63%
Target sequence (O00167 whole entry, looked up): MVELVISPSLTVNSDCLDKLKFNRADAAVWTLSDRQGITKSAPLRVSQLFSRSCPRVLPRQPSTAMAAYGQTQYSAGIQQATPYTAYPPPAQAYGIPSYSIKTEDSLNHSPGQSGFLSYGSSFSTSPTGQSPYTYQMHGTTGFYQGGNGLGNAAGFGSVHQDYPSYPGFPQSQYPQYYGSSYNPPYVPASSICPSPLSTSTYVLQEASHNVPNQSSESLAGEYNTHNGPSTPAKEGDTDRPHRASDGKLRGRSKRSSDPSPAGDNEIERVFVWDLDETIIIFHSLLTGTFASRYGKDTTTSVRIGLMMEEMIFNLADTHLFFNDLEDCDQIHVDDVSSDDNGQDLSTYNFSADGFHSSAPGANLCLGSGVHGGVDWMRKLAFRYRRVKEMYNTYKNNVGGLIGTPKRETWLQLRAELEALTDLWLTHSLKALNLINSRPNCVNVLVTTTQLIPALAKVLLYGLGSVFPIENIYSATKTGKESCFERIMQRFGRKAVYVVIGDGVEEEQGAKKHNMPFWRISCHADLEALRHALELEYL
Target sequence (Q15475 whole entry, looked up): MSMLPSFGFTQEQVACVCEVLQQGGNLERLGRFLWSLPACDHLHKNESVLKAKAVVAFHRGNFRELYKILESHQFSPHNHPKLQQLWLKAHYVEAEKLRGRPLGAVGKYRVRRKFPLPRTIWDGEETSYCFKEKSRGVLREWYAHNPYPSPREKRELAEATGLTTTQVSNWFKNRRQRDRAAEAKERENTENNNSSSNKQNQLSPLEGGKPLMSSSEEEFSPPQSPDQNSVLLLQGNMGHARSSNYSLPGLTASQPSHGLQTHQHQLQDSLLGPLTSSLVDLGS
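AlphaScreen luminescence read after one hour at 37 °C in darkness. Pin-transferred compounds met GST-Six1 and His-Eya2 protein (5X stock 250 nM/500 nM) plus glutathione donor and Ni-chelate acceptor beads (5X, 50 ug/mL).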
IL-1B inflam inh: blocks inflammasome-driven IL-1 beta release; AID 743279; activity change, % at 57.5 µM; THP-1 LPS/ATP IL-1B secretion, AlphaLISA, 16 h; stronger effect = lower value; 360,000 compounds, 4.7% hits; in the data active = activity change below about -50%; inconclusive = mostly about -30% to -49%
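Secreted IL-1B measured by AlphaLISA bead assay after 16 h compound exposure of THP-1 cells; compounds (final up to 57.5 uM) added 1 h before LPS (250 ng/mL) and ATP (1.25 mM) stimulation; lower signal means less secretion.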
CtBP-E1A blk: inhibitors of CtBP/E1A interaction | AlphaScreen GST-E1A/His-CtBP binding, 1536-well; stronger effect = lower value | activity change, % (test concentration not listed) | 340,000 compounds, 0.49% hits | AID 651724; in the data active = activity change below about -65%; inconclusive = mostly about -30% to -63%
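Homogeneous bead-based format: GST-tagged E1A captured on glutathione donor beads, His-tagged CtBP on nickel acceptor beads; compounds precede bead addition by 2 h at 37 °C.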
DT40 TDP1 no CPT: qHTS for Inhibitors of human tyrosyl-DNA phosphodiesterase 1 (TDP1): qHTS in cells in absence of CPT; DT40 Tdp1-/- hTDP1 cells, no CPT, ATP luminescence, 48 h; Potency, µM (titrated, usually from 46.2 µM), most hits filed as inhibitors; 420,000 compounds, 15% hits; AID 686978, 2013; note: nearly all actives have a fitted effect of over 55% in size
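No-CPT arm: Tdp1-/-;hTDP1 DT40 cells (400/well) plus compounds, incubated ≥48 hr at 37 °C. Readout CellTiter-Glo luminescence.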
DT40 TDP1 CPT: growth inhibition of DT40 Tdp1-/-;hTDP1 cells with camptothecin (screen for TDP1 inhibitors) | chicken DT40 Tdp1-/-;hTDP1 cells + 20 nM CPT, ATP luminescence, 48 h | Potency, µM (doses to about 46.2 µM), usual class: inhibitors | 420,000 compounds, 12% hits; note: nearly all actives have a fitted effect of over 55% in size
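Chicken DT40 Tdp1-/- cells complemented with human TDP1, 400 cells/well, exposed to compounds plus 20 nM camptothecin for at least 48 h at 37 C; viability read as ATP content by CellTiter-Glo luminescence.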
TDP1 inh: TDP1 (human) enzyme inhibition | recombinant TDP1, AlphaScreen DNA substrate cleavage | Potency, µM (highest dose often 130 µM), hits mostly inhibitors | 350,000 compounds, 0.28% hits | AID 485290 | Q9NUW8; note: nearly all actives have a fitted effect of over 40% in size
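Here, a 5' biotin and 3' phosphotyrosine-FITC DNA oligonucleotide reports Tdp1 activity: intact substrate bridges AlphaScreen beads, while cleavage leaves a 3' phosphate and drops signal. All incubations at room temperature.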
Hits are given with their value; . = inactive; ? = inconclusive; / = no result given; [ ] = remark or other dose. Rows were chosen to be rich in hits. Some 18% of all compounds tested hit in one or more screens of this group. Unless noted, calls come from the whole dose curve; as a rule, active = well fitted curve in the direction sought with a large enough effect; inconclusive = small, poorly fitted or top-dose-only effect, or another doubt; inactive = no such curve, though single readings can be large; an effect the other way counts as inactive or inconclusive.

SMILES	Six1-Eya2 inh	IL-1B inflam inh	CtBP-E1A blk	DT40 TDP1 no CPT	DT40 TDP1 CPT	TDP1 inh
COc1cccc(N2CCN(c3ncnc4c3c(-c3ccccc3)cn4-c3ccc(C)cc3)CC2)c1	/	/	/	.	.	.
COc1cccc(/C=C/c2ccc3cccc(O)c3n2)c1OC	.	.	/	16µM	?	/
CC1(C)N=C(N)N=C(N)N1c1ccc(CCCCc2ccccc2)cc1	.	?	.	0.366µM	0.651µM	/
CC(C)C(=O)Nc1ccc(C(=O)N/N=C/c2cc(Br)cc(Br)c2O)cc1	.	.	.	13µM	7.3µM	.
COc1ccc(CNC(=O)/C=C/c2ccccc2[N+](=O)[O-])cc1	.	.	/	.	.	.
Cc1nc(P(=O)(c2ccccc2)c2ccccc2)c(N2CCOCC2)o1	.	.	.	.	.	.
Cc1[nH]c2ccccc2c1C(O)CN1CCC2(CC1)OCCO2 (stereo not given)	.	.	.	16µM	?	.
CC(C)OCCCNC(=O)CN1CCN(Cc2ccccc2Cl)C1=O	.	.	.	18µM	?	.
CC1CCc2c(sc3ncnc(SC(C)C(=O)NCC4CCCO4)c23)C1 (stereo not given)	.	.	.	20.6µM	25.9µM	.
CCOc1ccc(CCNC(=O)COC(=O)COc2ccccc2C)cc1OCC	.	.	.	.	.	.
CCOC(=O)N1CCN(c2nc(-c3cccs3)nc3ccccc23)CC1	.	?	.	15µM	23µM	/
CCOc1ccccc1NC(=O)CSC1=NN2CCCC(=O)N=C2S1	.	.	.	?	.	.
COc1ccc(C(O)(CC(C)C)C(CN2CCOCC2)c2ccccc2)cc1 (stereo not given)	.	.	.	21µM	?	/
CC(OC(=O)C1=COCCO1)C(=O)Nc1ccc(Oc2ccccc2)cc1 (stereo not given)	.	.	.	?	13µM	.
CCCOc1ccc(-c2nonc2NC(=O)c2oc3ccc(Cl)cc3c2C)cc1OCCC	/	/	/	7.31µM	?	.
COc1ccccc1NS(=O)(=O)c1ccc(NN=C2CCCCC2)c([N+](=O)[O-])c1	?	.	.	25.9µM	18.4µM	.
COc1ccccc1NC(=O)NNC(=O)c1ccc2c(c1)NC(=O)C(C)(C)O2	.	.	.	?	23µM	/
O=C(CNC(=O)c1ccccc1Br)N/N=C/c1ccco1	.	.	.	.	.	/
CCC(C)C(NC(=O)C1CCC(C)CC1)C(=O)NC(CCSC)C(=O)OC (stereo not given)	.	.	.	.	.	.
COc1ccc2cc(/C=C/C(=O)c3ccco3)c(Cl)nc2c1	/	/	/	/	/	.
CCOC(=O)c1c(C)[nH]c(CCC(=O)NCc2cc(OC)c(OC)c(OC)c2)c1C	/	/	/	?	?	.
Cc1ccc(NC(=O)c2cc(-c3ccco3)on2)cc1	.	.	.	?	14.6µM	.
CCOc1ccc(-c2cccc(NC(=O)c3ccc(Br)o3)c2)nn1	.	.	.	?	.	.
COc1ccc(NC(=O)CN(C)C(=O)C(Sc2ccccc2)c2ccccc2)cc1 (stereo not given)	.	.	.	?	16µM	.
CCOC(=O)c1nc(Nc2ccc(C(C)=O)cc2)c2ccccc2n1	?	.	.	15µM	16µM	/
SMILES	Six1-Eya2 inh	IL-1B inflam inh	CtBP-E1A blk	DT40 TDP1 no CPT	DT40 TDP1 CPT	TDP1 inh
NC(=O)COC(=O)c1cc(S(=O)(=O)N2CCOCC2)ccc1N1CCCCC1	.	.	.	.	.	.
CC(=O)N1c2ccc(S(=O)(=O)NCC3CCC(C(=O)NC4CCC(C)CC4)CC3)cc2CC1C (stereo not given)	.	.	.	.	?	.
Cc1cc2c(cc1NS(=O)(=O)c1ccc(Br)cc1)n(C)c(=O)c(=O)n2C	/	/	/	?	?	.
Cc1cc(C)c2nc(N(CCCN(C)C)C(=O)C3=COCCO3)sc2c1	.	?	.	21µM	16µM	.
CC(=C\c1ccco1)/C=C(\C#N)C(=O)NCCc1c[nH]c2ccccc12	.	?	.	?	.	.
CC[C@]12c3[nH]c4ccc(Cl)cc4c3CCN1C(=O)[C@@H](CC(=O)NCc1ccco1)C[C@@H]2C(=O)N1CCN(C(=O)C2CC2)CC1	.	.	.	?	?	.
Cc1cccc(Cn2nnc(C(=O)Nc3cc(C)ccc3C)c2N)c1	/	/	/	18µM	29µM	.
COc1ccc(/C=N\N=C2/SC(CC(=O)O)C(=O)N2c2ccc(O)cc2)cc1 (stereo not given)	.	.	.	.	.	.
CC1=CC(C)(C)N(C(=O)CSc2ncn[nH]2)c2ccccc21	.	.	.	.	.	.
O=S(=O)(Nc1ccc(-c2ccc(N3CCCCC3)nn2)cc1)c1ccc(OC(F)(F)F)cc1	/	/	/	16.4µM	?	.
CC(CCc1ccc(O)cc1)NCCC(c1ccccc1)c1ccccc1 (stereo not given)	.	.	.	5.2µM	?	.
CCOc1ccc(NC(=O)CN2CCN(CC(=O)Nc3cc(OC)cc(OC)c3)CC2)cc1	.	.	.	.	.	.
COc1ccc2[nH]c3c(c2c1)CCN1C(=O)C(CC(=O)NCC24CC5CC(CC(C5)C2)C4)C[C@H](C(=O)N(C(C)C)C(C)C)[C@@]31C (stereo not given in full)	.	-72	.	?	?	.
Oc1ccccc1N=Cc1sc2ccccc2c1Cl	.	.	.	18µM	?	.
COCCNC(=O)c1cc2c(=O)[nH]c3ccccc3c2s1	.	.	.	.	.	/
COc1ccc2c(c1)S/C(=C\C(=O)c1ccncc1)N2C	.	.	.	?	?	.
CC(C)C(=O)N(c1cc2sc(=O)oc2c2ccccc12)S(=O)(=O)c1cccs1	?	.	.	11.6µM	18.4µM	.
CC(/C=C/c1ccco1)=N\NC(=O)c1cccc(Cl)c1	.	.	.	?	?	.
CCNc1nc(C)c2cc(Br)c(=O)n(CC)c2n1	.	.	.	2.91µM	3.66µM	.
COc1ccc(-c2csc(NC(=O)c3ccco3)n2)cc1	.	.	.	.	.	.
CCN1c2ccccc2-c2nc3ccccc3n2C1c1ccncc1 (stereo not given)	.	.	.	?	?	.
O=C(NCCC1=CCCCC1)c1ccc2c(c1)N(Cc1ccccc1)C(=O)c1ccccc1S2=O (stereo not given)	/	/	/	?	?	.
COc1ccc(-c2cc(NC(=O)c3cncn3-c3ccccc3)ccc2OC)cc1	.	.	.	.	.	.
COc1cccc(CNC(=O)CCC2CCCN(C(=O)c3ccccc3N(C)C)C2)c1 (stereo not given)	.	.	.	?	?	.
